MPTP inh: permeability transition pore inhibition. isolated mouse mitochondria, Ca2+ swelling absorbance, 30 min. inhibition, % at 10 µM. 360,000 compounds, 1.4% hits. AID 602449;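 active = inhibition of 50% or more, scaled per plate between neutral and stimulator controls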;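 also: 0% = DMSO wells given calcium and 100% = 1 mM EGTA wells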
FAS TE block: blocks the thioesterase domain of human fatty acid synthase | P49327 | recombinant FAS-TE, OMFH fluorogenic substrate, fluorescence endpoint | inhibition, % at 15 µM | 360,000 compounds, 0.67% hits | AID 602261;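 active = compounds whose normalised, plate-corrected inhibition of enzyme fluorescence in the single-dose primary screen is 50% or more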;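 also: 0% = DMSO with enzyme and 100% = substrate without enzyme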
NR3A LBD binder: modulates the human NR3A ligand-binding domain. NR3A LBD differential scanning fluorimetry, Tm shift; 0% = protein alone, 100% = glycine-bound protein. Tm shift relative to glycine control, % at 25 µM. 340,000 compounds, 2.5% hits. AID 1259313;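 active = melting temperature shift of at least 10% of the positive control shift, at one fixed dose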
Myeloid diff MLP: myeloid differentiation induction | calls only at 10 µM | ER-HoxA9 myeloid progenitors, lysozyme-GFP differentiation, flow cytometry | AID 624256 | 360,000 compounds, 1% hits;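 active = normalized GFP-positive differentiation at or above the plate's own cutoff, the solvent-only control mean plus 3 SD; inconclusive = no clear call, values can overlap the other calls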;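 also: cells exposed to compound for four days before flow analysis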
rCAG binder-1: binds r(CAG) RNA repeats; AID 651821; inhibition, % at 3 µM; 370,000 compounds, 1.3% hits; r(CAG) RNA repeat, TO-PRO-1 dye displacement fluorescence;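 active = inhibition above the plate cutoff, the mean of all test compounds on that plate plus 3 SD, cut at about 35% in these data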;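 also: 0% = DMSO alone and 100% = 100 µM mitoxantrone as full dye displacement; higher means more dye released from RNA so lower well fluorescence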
rCAG bind conf: r(CAG) RNA repeat binding, confirmation. 4,300 compounds, 70% hits. inhibition, % at 3 µM. TO-PRO-1 dye displacement fluorescence. shares compounds with rCAG binder-1;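 active = inhibition above a per-plate cutoff, the mean inhibition of sample wells plus 3 SD, cut at about 35% in these data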;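 also: loss of TO-PRO-1 fluorescence as compound displaces dye from 1x1 AA loop RNA; 0% = DMSO only wells and 100% = 100 µM mitoxantrone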
DNA CAG counter: disrupts DNA CAG TO-PRO-1 complex, flagging rCAG hits | inhibition, % at 3 µM | 4,300 compounds, 94% hits | AID 652068 | shares compounds with rCAG binder-1 | d(CAG) DNA oligo TO-PRO-1 dye displacement, fluorescence;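 active = inhibition above its plate's cutoff, the mean test-well inhibition plus 3 SD, cut at about 4.8% in these data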;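 also: 0% = DNA dye mix with DMSO and 100% = 100 µM mitoxantrone; hits displace the dye from DNA and so lower well fluorescence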
DNA CAG DR: DNA CAG dye complex inhibition, dose response counter-screen; IC50, µM; DNA CAG/GTC duplex TO-PRO-1 dye displacement fluorescence; 250 compounds, 20% hits; AID 686960; shares compounds with rCAG binder-1; in the data active = IC50 below about 10 µM
dCAG TOPRO ctr: DNA CAG dye complex inhibition, late stage dose response; shares compounds with rCAG binder-1; d(CAG) DNA duplex TO-PRO-1 dye displacement, fluorescence; IC50, µM; 30 compounds, 80% hits
rCAG binder-2: molecules binding r(CAG) RNA repeats, late stage dose response | shares compounds with rCAG binder-1 | r(CAG) RNA TO-PRO-1 dye displacement, fluorescence | IC50, µM | 30 compounds, 100% hits | AID 720651
* marks the source's active call; other numbers are inactive results; i = inactive; ? = inconclusive; nt = no result given. Most compounds without a hit are left out; they make up all but 5.7% or so of the library. Unless noted, no rule for the calls is given here.

SMILES	MPTP inh	FAS TE block	NR3A LBD binder	Myeloid diff MLP	rCAG binder-1	rCAG bind conf	DNA CAG counter	others
Cc1nc(-c2ccccc2)sc1-c1ccn[nH]1	-3	-2	0	i	-5	nt	nt
COc1ccccc1N=c1oc2cc(O)ccc2cc1C(=O)NCC1CCCO1 (configuration not stated)	10	-2	-15	i	11	nt	nt
Cc1sc2nc(SCc3ccc(C(=O)O)cc3)n(Cc3ccco3)c(=O)c2c1C	4	5	-1	i	55*	57*	20*
Cc1ccc(C)c(OCCn2cc(C(=O)O)c3ccccc32)c1	-1	-7	1	i	18	nt	nt
N#Cc1c(-c2ccccc2)nc(SCc2ccc(Cl)cc2)[nH]c1=O	2	22	nt	i	83*	76*	39*
CCOC(=O)C1=C(CSc2nc3c(cc2C#N)CN(C)CC3)OC(N)=C(C#N)C1c1ccc(Cl)cc1 (configuration not stated)	0	18	-5	i	35*	19	11*
Cc1cccc(NC(=O)CN2C(=O)N/C(=C\c3ccccc3OCc3ccc(C(=O)O)cc3)C2=O)c1	-1	3	-9	i	61*	67*	31*
COc1ccccc1C(=O)Nc1cccc(Oc2c(F)c(F)c(F)c(F)c2F)c1	0	36	-16	i	3	nt	nt
Nc1ncnc(N)c1NC(=O)c1ccccc1	nt	nt	nt	nt	2	nt	nt
COc1ccc2c(c1)C(=O)N(CCc1ccc(S(=O)(=O)NC(=O)NC3CCCCC3)cc1)C(=O)C2(C)C	0	2	0	nt	38*	53*	15*
COc1cc2c(oc(=O)c3cc(C)cc(OC)c32)c2c(C3OC(C)C(O)C(C)(O)C3O)ccc(O)c12 (configuration not stated)	1	0	-1	nt	52*	13	6.9*
Cc1cc2c(cc1C)-n1nnnc1C(N1CCN(CC(=O)NC(C)C)CC1)C(=O)N2 (configuration not stated)	5	nt	nt	i	0	nt	nt
COc1ccc(/C=C2\CC3(OC(=O)c4cccc(F)c4)CCCN2C3)cc1 (configuration not stated)	nt	nt	nt	nt	3	nt	nt
COc1ccc(CC(N)c2csc(NC(=O)Nc3ccc(F)cc3)n2)cc1 (configuration not stated)	14	-4	nt	i	43*	21	9.5*
Nc1sc(-c2ccccc2)cc1C(=O)N1CCN(c2ccccc2)CC1	3	nt	nt	i	11	nt	nt
C[C@@H]1CCCCO[C@H](CN(C)Cc2ccc(C(=O)O)cc2)[C@H](C)CN([C@@H](C)CO)C(=O)c2cc(NC(=O)Nc3ccc(C(F)(F)F)cc3)ccc2O1	0	-1	nt	i	50*	53*	15*
CCOc1ccc(NC(=S)Nc2ccc(OCc3ccccc3)cc2)cc1	0	-18	8	i	0	nt	nt
CC1CC(C)CN(C(CCc2ccccc2)C(=O)NC2CCCCC2)C1 (configuration not stated)	-1	-5	nt	i	0	nt	nt
COc1ccc(CCNC(=O)c2ccc([N+](=O)[O-])cc2)cc1	5	41	1	i	-3	nt	nt
CN(CCc1ccccc1)C(=O)c1cccc(NC(=O)Cc2cccc([N+](=O)[O-])c2)c1	0	24	-2	i	0	nt	nt
Cc1nc(SCc2nc3ccc([N+](=O)[O-])cc3[nH]2)c2oc3ccccc3c2n1	33	20	-2	i	14	nt	nt
CCC(Sc1nc(C)cc(=O)[nH]1)C(=O)Nc1nc(-c2ccccc2)cs1 (configuration not stated)	-2	-1	-6	i	49*	60*	23*
CCn1nc(NS(=O)(=O)c2ccccc2)c2cc3cccc(C)c3nc21	6	-3	-8	i	41*	33	11*
O=C1OCCC1Sc1nc2cc(Cl)ccc2s1 (configuration not stated)	-1	0	1	i	2	nt	nt
CC(OC(=O)C1CSC2(C)CCC(=O)N12)C(=O)Nc1ccc(F)cc1 (configuration not stated)	0	-9	-1	i	0	nt	nt
SMILES	MPTP inh	FAS TE block	NR3A LBD binder	Myeloid diff MLP	rCAG binder-1	rCAG bind conf	DNA CAG counter	others
Cc1ccc(-c2cc(C(=O)Nc3ccc(S(=O)(=O)Nc4onc(C)c4C)cc3)[nH]n2)c(O)c1	3	-1	-4	i	84*	78*	44*
COc1ccc(C(=O)N2C(=S)NC(=O)/C2=C\c2ccc(C)cc2)cc1	6	4	5	i	64*	66*	31*
CCOC(=O)C1=C(O)/C(=C/c2ccc(CNC(=O)C(=O)Nc3ccc(C)cc3)o2)N=C1C	1	-4	-2	i	49*	23	11*
CCOC(=O)C1=C(C)N=c2s/c(=C\c3ccc(OCC(=O)O)cc3)c(=O)n2C1c1ccc(Cl)cc1 (configuration not stated)	-1	4	7	i	55*	73*	36*
CCN(CC)S(=O)(=O)c1cc(NS(=O)(=O)c2cccc(Cl)c2Cl)ccc1C	19	3	-5	i	42*	41*	12*
O=C(O)c1ccccc1NC(=O)C(Cc1ccccc1)N1C(=O)c2ccccc2C1=O (configuration not stated)	0	3	-29	i	42*	49*	12*
COc1ccc(NS(=O)(=O)c2ccc(O)c(NC(=O)c3ccc(S(=O)(=O)N4CCCC4)cc3)c2)cc1	13	-8	4	i	74*	50*	18*
Nc1nc(Nc2ccccc2F)nc(NCCO)c1[N+](=O)[O-]	2	-5	0	i	-2	nt	nt
CC(=O)Nc1ccc(NC(=O)COc2cc(O)c3c(c2)OC(C)(C)CC3=O)cc1	-1	-5	0	i	-5	nt	nt
CCOc1ccc(C2C3=C(Nc4nc(N)[nH]c(=O)c42)c2ccccc2C3=O)cc1 (configuration not stated)	1	-1	-8	i	66*	53*	35*
Fc1cccc(CCN2CCNC[C@@H]2Cc2ccccc2)c1	22	-13	-4	i	6	nt	nt
